The text below walks through data of PubChem BioAssay (NCI).

Compounds without any hit were thinned out: in the full panel of roughly 83,000, 20% have a hit.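 The endpoint reported here, percent growth, reads 100 for growth as untreated, 0 for no net growth and -100 for all cells dead.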 Values without a mark were called inactive. Active and inactive are the calls of the source. The calls were made as follows: active = growth percent below 10; inactive = the rest.

What all share (assay): NCI-60 one-dose screen, 48 h (100 = growth as untreated, 0 = no growth, -100 = all killed)
One test concerns T-47D breast. The following applies: 10 µM.
In another test the test system is MDA-MB-435 melanoma. The following applies: 10 µM unless noted.
Another test has as its system SW-620 colon. The following applies: 10 µM unless noted.
In a further test the test system is MCF7 breast. The following applies: 10 µM unless noted.
Another test has as its system HCT-116 colon. The settings on record: 10 µM unless noted.
For another test, the system named is HCC-2998 colon. The following applies: 10 µM unless noted.
In a further test the test system is KM12 colon. The following applies: 10 µM unless noted.
A further test has as its system BT-549 breast. The following applies: 10 µM unless noted.

`COc1cc(C2=NN(c3ccc(S(N)(=O)=O)cc3)C(c3ccc(Cl)cc3)C2)cc(OC)c1OC` (stereo not given): the growth was 20.4% in the test with T-47D breast; 29.2% with MDA-MB-435 melanoma; 44.3% with SW-620 colon; 25.2% with MCF7 breast; 23.2% with HCT-116 colon; 45.9% in the test with HCC-2998 colon. In addition, the growth with KM12 colon was 37.6%.
For `COc1cc(/C=C/c2cc(/C=C/c3ccc(O)c(OC)c3)n(-c3ccccc3)n2)ccc1O`, the growth in the test with T-47D breast was -23.9% (active); in the test with MDA-MB-435 melanoma, -67.3% (active); in the test with SW-620 colon, -22.7% (active); in the test with MCF7 breast, -5.71% (active); in the test with HCT-116 colon it was -5.83% (active); with HCC-2998 colon, 5.82% (active). The growth with KM12 colon is -28% (active).
Consider `Cc1ccc(S(=O)(=O)N2CCc3ccc(O)c4c3C2Cc2cc(Cl)ccc2-4)cc1` (stereo not given), for which the growth in the test with T-47D breast is 65.4%; with MDA-MB-435 melanoma it was 8.9% (active); in the test on SW-620 colon, 33.1%; in the test with MCF7 breast, 23.3%; in the test on HCT-116 colon, 70.9%; with KM12 colon, 30.8%.
Take `Cc1c(C(=O)Nc2nc(-c3ccccc3)cs2)nnn1-c1cccc2ccccc12`: the growth is 56.7% [50 µM] in the test with BT-549 breast; 47.2% [50 µM] in the test with MDA-MB-435 melanoma; 71.6% [50 µM] with SW-620 colon; 38.7% [50 µM] in the test with MCF7 breast; 30% [50 µM] in the test with HCT-116 colon; 87.7% [50 µM] in the test on HCC-2998 colon. In addition, the growth in the test on KM12 colon was 65% [50 µM].
Regarding `c1ccc2cc(-c3n(Cc4ccc5ccccc5n4)c4ccccc4[n+]3Cc3ccc4ccccc4n3)ccc2c1`, the growth was -5.25% (active) in the test on BT-549 breast; -35.6% (active) in the test on MDA-MB-435 melanoma; -9.76% (active) with SW-620 colon; -10.4% (active) with MCF7 breast; 2.75% (active) in the test on HCT-116 colon; -52.7% (active) with HCC-2998 colon. Further, the growth with KM12 colon is -80.8% (active).
With `CCCCCCCCCCCCCCCC[N+]1(C)CCOCC1`, the growth with BT-549 breast was 15.1%; in the test on MDA-MB-435 melanoma, 26.9%; in the test on SW-620 colon, 6.63% (active); in the test with MCF7 breast, 61.6%; in the test on HCT-116 colon, 18.2%; in the test with HCC-2998 colon, 13.9%. In the test with KM12 colon, the growth was -94.4% (active).
For the compound `CCCCCCCC/C=C\CCCCCCCCOc1cccc(CC(=O)NCC[N+]2(C)CCCCC2)c1`, the growth in the test with BT-549 breast is 95.3%; in the test on MDA-MB-435 melanoma it was 82.1%; in the test on SW-620 colon, 59.7%; in the test on MCF7 breast it was 75.7%; with HCT-116 colon, 71.5%; with HCC-2998 colon, 67.9%. In addition, the growth in the test on KM12 colon is 43.6%.
`O=C(N/N=C/c1ccc(OC(F)F)c(OC2CCCC2)c1)c1cnn2c1NC(c1ccccc1)C2` (stereo not given): the growth is 73.4% with BT-549 breast; 18% with MDA-MB-435 melanoma; 78.4% with SW-620 colon; 69.2% with MCF7 breast; 67.4% in the test with HCT-116 colon; 111% with HCC-2998 colon. In the test with KM12 colon, the growth is 54.8%.
For the compound `CCCCOC(=O)C1OC(Oc2ccc3c(C)cc(=O)oc3c2)[C@@H](OC(C)=O)C(OC(C)=O)C1OC(C)=O` (stereo not given in full), the growth is 103% in the test with BT-549 breast; 101% in the test with MDA-MB-435 melanoma; 102% in the test with SW-620 colon; 91.5% in the test with MCF7 breast; 88.1% with HCT-116 colon; 109% with HCC-2998 colon. In the test with KM12 colon, the growth is 99.4%.
Take `O=S(=O)(OCCO)c1ccccc1`: the growth in the test on BT-549 breast was 105%; with MDA-MB-435 melanoma, 98.2%; with SW-620 colon it was 101%; with MCF7 breast, 94.9%; in the test with HCT-116 colon it was 104%; with HCC-2998 colon, 113%. The growth with KM12 colon was 103%.
On to `Cc1ccc(N(CSc2ccc(Cl)cc2)CSc2ccc(Cl)cc2)cc1`, for which the growth with BT-549 breast is 19.1%; in the test on MDA-MB-435 melanoma, 40.8%; in the test with SW-620 colon, 31.4%; in the test on MCF7 breast, 65.6%; in the test with HCT-116 colon, 38.9%; in the test on HCC-2998 colon, 88.1%. Besides, in the test on KM12 colon, the growth was 18.4%.
For the compound `Cc1ccc(C(=O)Nc2ccccc2N)cc1`, the growth with BT-549 breast was 61.5%; with MDA-MB-435 melanoma, 68.3%; in the test on SW-620 colon, 60%; in the test on MCF7 breast, 74.8%; in the test on HCT-116 colon it was 62.9%; in the test on HCC-2998 colon it was 77.1%. Besides, in the test on KM12 colon, the growth was 87.4%.
For `Cc1cc(C)c(S(=O)O)c(C)c1`, the growth in the test on BT-549 breast was 104%; in the test with MDA-MB-435 melanoma it was 103%; with SW-620 colon it was 103%; with MCF7 breast, 109%; in the test on HCT-116 colon, 109%; in the test on HCC-2998 colon it was 110%. Moreover, in the test with KM12 colon, the growth is 112%.
Regarding `O=C(NC1CC1)c1cc2n(n1)CC(c1ccccc1)N2` (stereo not given), the growth was 99.7% with BT-549 breast; 99.4% with MDA-MB-435 melanoma; 95.4% in the test with SW-620 colon; 85.9% in the test on MCF7 breast; 102% with HCT-116 colon; 101% with HCC-2998 colon. The growth in the test on KM12 colon is 102%.
For `NC(=O)c1cc(I)ccc1NC(=O)COc1ccc(Cl)cc1Cl`, the growth is 77.6% in the test with BT-549 breast; 14.9% with MDA-MB-435 melanoma; 79.6% with SW-620 colon; 72.2% in the test with MCF7 breast; 90.7% with HCT-116 colon; 95.3% in the test on HCC-2998 colon. In the test on KM12 colon, the growth is 67.8%.
Turning to `CCCCNNC(=O)c1ccc(Br)cc1`, the growth in the test with BT-549 breast is 78.7%; in the test on MDA-MB-435 melanoma, 36.5%; with SW-620 colon, 32.6%; in the test on MCF7 breast, 48%; in the test on HCT-116 colon, 19.5%; in the test with HCC-2998 colon it was 61.4%. Moreover, the growth in the test with KM12 colon is 78.1%.
`CCOC(=O)c1cnn(CC(O)c2ccc(F)cc2)c1NC(=O)Nc1ccccc1F` (stereo not given): the growth was 80.1% in the test with BT-549 breast; 102% in the test on MDA-MB-435 melanoma; 101% with SW-620 colon; 93.1% with MCF7 breast; 89.4% in the test with HCT-116 colon; 115% in the test with HCC-2998 colon. Further, in the test on KM12 colon, the growth is 94.3%.
Regarding `Nc1nc(-c2ccnc(Cl)c2)nn1-c1nc2ccccc2s1`, the growth is 106% with BT-549 breast; 107% in the test on MDA-MB-435 melanoma; 106% in the test with SW-620 colon; 97.2% in the test on MCF7 breast; 107% in the test on HCT-116 colon; 104% in the test on HCC-2998 colon. In addition, the growth in the test with KM12 colon is 101%.
